Structures are written as SMILES. Active and inactive are the calls of the source.

Chain of Fibroblast growth factor 10 (Homo sapiens) (O15520 whole entry, looked up): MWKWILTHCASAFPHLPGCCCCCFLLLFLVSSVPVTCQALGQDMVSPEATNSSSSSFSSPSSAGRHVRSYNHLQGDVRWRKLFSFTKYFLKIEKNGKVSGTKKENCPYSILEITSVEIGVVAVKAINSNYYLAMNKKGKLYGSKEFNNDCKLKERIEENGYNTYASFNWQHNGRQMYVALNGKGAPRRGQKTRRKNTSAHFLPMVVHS

System in one experiment: not listed separately
The experiment is described as follows: change in splice reporter luminescence, either direction, cell-based, HEK293, spliceosome inhibition project, primary screen (AID 1101).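 Also: HEK293 cells carrying a splicing-competent luciferase reporter gene; test concentration not given here.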 To be noted: HEK293 splicing luciferase reporter, 24 h, higher = more signal, called active from +8 up or from −8 down. (In a reporter assay the amount or activity of a reporter protein is the signal.)
As for `COCCCNC(=O)[C@@]1(CCC(=O)OC(C)(C)C)N=C(c2ccc(OCCCO)cc2)O[C@H]1c1ccccc1N=[N+]=[N-]`, the z-score was -0.912 (inactive). For `[N-]=[N+]=Nc1ccccc1C[C@]1(C(=O)NCC(O)CO)COC(c2ccc(OCCCO)cc2)=N1` (stereo partly specified), the z-score is 0.173 (inactive). Same read-out and setting: to `CCCC[C@@H](O)C1=C(COC)C[C@H]2C(=O)N(C)C(=O)[C@H]2[C@H]1CO` belongs -0.857 (inactive); to `CCCCCCc1nc(Cc2cc(OC)c(OC)c(OC)c2)cc2c1[Si](C(C)C)(C(C)C)OC2`, -0.393 (inactive).

The next experiment has as its target Fibroblast growth factor 10 (Homo sapiens) (UniProt O15520). Briefly: compounds binding fibroblast growth factor 10 – biochemical, small-molecule microarray, 635 nm fluorescence, primary screen (AID 1102). To be noted: FGF10 binding, fluorescence 635 nm, higher = more signal.
Compound `N#Cc1ccc(NN2C(C(O)c3ccc(Br)cc3)C=CC3C(=O)N(c4ccccc4)C(=O)C32)cc1` (stereo unspecified) had a composite z-score of 0.65.

In the case of `CC1CC/C=C\[C@H]2OC34C=CCN(c5ccc(Cl)cc5)C(=O)[C@H]3N(C(C)CO)C(=O)[C@]4(C)C2C(=O)O1` (stereo partly specified), the composite z-score was -0.39. On the same count and under the same terms, in the case of `CO[C@H]1O[C@H](CO)[C@@H](OC(=O)Nc2ccc(Br)cc2)[C@@H]2OC(=O)[C@@H](Cc3ccccc3)C/C=C/C[C@H](Cc3ccccc3)C(=O)O[C@@H]12` it was 0.767; in that of `CCOC(=O)C[C@H]1[C@H](OC(=O)c2cc3ccccc3oc2=O)[C@@H](NC(=O)c2ccccc2)c2cc(OCCCO)ccc2N1C(=O)c1ccccc1`, 0.836. Same read-out and setting: in the case of `O=C1OCCC=C[C@H]2OC34C=CCN(c5ccc6ccccc6c5)C(=O)[C@H]3N(CCCO)C(=O)[C@@H]4C12` (stereo partly specified) it was -1.62; in that of `O=C1C2C=CC(C(O)C3CC=CCC3)N(Nc3ccccc3)C2C(=O)N1c1ccccc1` (stereo unspecified), 0.154.

For the compound `Cc1ccc(S[C@]2(C(=O)NC(C)C)CC(=O)N(Cc3cc(C(F)(F)F)cc(C(F)(F)F)c3)[C@@H]2c2ccc(CO)cc2)cc1`, the composite z-score is -0.671.

For the origin of these results see PubChem BioAssay.
